Screens: PubChem BioAssay, National Center for Advancing Translational Sciences (NCATS)
CtBP-E1A inh: CtBP/E1A binding inhibition; AlphaScreen GST-E1A/His-CtBP binding, 1536-well; hits give low values; activity change, % (test concentration not listed); 0.49% of 340,000 active; AID 651724
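Steps: dispense buffer (Tris pH 8.0, NaCl 300 mM, TCEP 1 mM, BSA, Tween 20); add 5X protein mix (GST-E1A, His-CtBP, 125 nM each); pin 23 nL compound; 2 h at 37 °C, dark; add 5X beads (50 ug/mL); 1 h; read.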
Six1-Eya2 inh: Six1/Eya2 interaction inhibition. Q15475+O00167. AlphaScreen GST-Six1/His-Eya2 binding, biochemical; hits give low values. activity change, % (no concentration beside the values). 0.56% of 360,000 active. AID 651725
Target sequence (O00167 whole entry, looked up): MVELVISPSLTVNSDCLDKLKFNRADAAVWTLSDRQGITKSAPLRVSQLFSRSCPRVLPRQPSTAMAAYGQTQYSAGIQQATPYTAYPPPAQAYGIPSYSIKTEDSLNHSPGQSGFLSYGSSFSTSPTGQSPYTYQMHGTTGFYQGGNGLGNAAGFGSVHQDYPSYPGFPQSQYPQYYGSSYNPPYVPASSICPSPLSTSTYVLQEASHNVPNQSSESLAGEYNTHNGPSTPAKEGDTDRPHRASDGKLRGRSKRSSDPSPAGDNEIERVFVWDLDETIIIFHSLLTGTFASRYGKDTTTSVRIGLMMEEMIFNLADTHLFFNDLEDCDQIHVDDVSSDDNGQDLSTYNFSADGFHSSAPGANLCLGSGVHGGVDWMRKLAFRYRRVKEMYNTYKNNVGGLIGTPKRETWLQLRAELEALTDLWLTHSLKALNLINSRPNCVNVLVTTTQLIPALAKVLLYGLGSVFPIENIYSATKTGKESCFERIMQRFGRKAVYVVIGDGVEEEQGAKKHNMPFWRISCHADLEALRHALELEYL
Target sequence (Q15475 whole entry, looked up): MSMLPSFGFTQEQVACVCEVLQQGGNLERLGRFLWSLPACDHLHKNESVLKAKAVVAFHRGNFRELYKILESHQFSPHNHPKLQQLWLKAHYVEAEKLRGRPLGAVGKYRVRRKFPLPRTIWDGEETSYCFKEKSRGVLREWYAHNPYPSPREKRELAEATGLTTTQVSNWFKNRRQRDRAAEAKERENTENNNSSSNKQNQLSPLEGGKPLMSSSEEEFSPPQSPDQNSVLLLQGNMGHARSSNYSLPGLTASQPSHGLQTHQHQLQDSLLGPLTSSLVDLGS
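Homogeneous AlphaScreen proximity assay pairing GST-Six1 with His-tagged Eya2 (added as 5X mix: 250 nM and 500 nM) in 50 mM Tris pH 8.0, 300 mM NaCl, 1 mM TCEP. Glutathione donor and nickel acceptor beads; 1 h, 37 °C, dark.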
PKM2 act: PKM2 (human) enzyme activation. purified PKM2, Kinase-Glo ATP luminescence, activation; response scale: 0% is enzyme alone, no compound. AID 1631. P14618. Potency, µM (highest dose often 57.5 µM), most hits filed as activators. 0.34% of 260,000 active; active = well fitted activation curve with a large enough effect; inconclusive = small, poorly fitted or top-dose-only effect; inactive = no such curve, though single readings can be large or run the other way; note: nearly all actives have a fitted effect of over 55% in size
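ATP formation by purified human PK-M2, quantified via coupled luciferase luminescence after 1 h at room temperature with 0.1 mM ADP and 0.5 mM PEP final.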
MBNL1-CUG inh: MBNL1-poly(CUG) RNA binding inhibition | AID 2675 | 0.036% of 280,000 active | Potency, µM (top dose mostly 57.5 µM), actives largely listed as inhibitors | TR-FRET MBNL1-His/biotin-(CUG)12 binding, 665/545 ratio; active = well fitted inhibition curve with a large enough effect in the signal ratio, with a control signal flat, not every such curve was filed as active; inconclusive = small, poorly fitted or top-dose-only effect, or effect the other way, or a change in a side signal; inactive = no such curve, though single readings can be large or run the other way; the % refers to the signal ratio
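Compound titration spanned 92 nM–58 uM against the MBNL1-His/biotin-(CUG)12 complex. After 60 min at room temperature with 5 nM streptavidin-XL665 and 0.055 ng/ul terbium anti-His, ratiometric 665/545 nm emission (Ex 340 nm) normalized to controls.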
A number is an active result; i = inactive; ? = inconclusive; nt = no result shown; [ ] = remark or other dose. Shown are actives, neighbours in structure and some others; about 0.93% of the full set was active somewhere. Cut-off read from the data, not from the text of the source, unless noted: active = activity change below about -65%; inconclusive = mostly about -30% to -63%; inactive = weaker than that.

SMILES | CtBP-E1A inh | Six1-Eya2 inh | PKM2 act | MBNL1-CUG inh
CC(=O)C1=C(C)NC(SCc2cccc([N+](=O)[O-])c2)=C(C#N)C1c1ccco1 (configuration not stated) | i | i | 7.9µM | i
Cc1ccc(Nc2nc(-c3sc(N)nc3C)cs2)cc1 | nt | i | i[11.5 µM] | ?
Cc1ccc(CC2CC(=O)N(Cc3ccco3)C2=O)cc1 (configuration not stated) | i | i | ? | i
NC(=O)c1sc(=S)n2c1[nH]c(=O)c1sccc12 | -82.3 | ? | i | i
CCCC1NC(=O)c2cc3ccccc3cc2-n2c1nc1cc(F)ccc1c2=O (configuration not stated) | i | i | nt | nt
Cc1n[nH]c(=S)n(/N=C/c2ccccn2)c1=O | -87 | -79 | i | i
O=C(COC(=O)/C=C/c1ccc(Cl)cc1Cl)Nc1cccc(S(=O)(=O)NC2=NCCC2)c1 | i | i | nt | nt
Oc1ccc2ccccc2c1CNc1ccccc1 | i | i | nt | nt
Cn1cc(C(=O)N/N=C/c2c(O)ccc3ccccc23)ccc1=O | nt | -89.0 | i | i
COc1ccc([C@]23Cc4cc(C#N)ccc4C(O2)c2c(cc(C)n(-c4ccccc4)c2=O)O3)cc1 | nt | nt | i[11.5 µM] | i[11.5 µM]
Cc1nnc(NC(=O)C2CCN(S(=O)(=O)c3cc([N+](=O)[O-])ccc3Cl)CC2)o1 | -82 | -69 | nt | nt
Cc1ccc([C@H]2C[C@@H](O)[C@H](n3cc(COC(=O)c4ccccc4)nn3)CN2C(=O)c2cccs2)cc1 | i | i | nt | nt
CC(=O)Nc1ccc(-c2ccnc3c2CC(C(=O)Nc2cccc(N(C)C)c2)O3)cc1 (configuration not stated) | i | i | nt | nt
COc1ccccc1-c1cnc(C(O)c2ccc(C)cc2)[nH]1 (configuration not stated) | i | i | nt | nt
COC(=O)[C@@]1(Cc2ccc(F)cc2)[C@H]2c3cc(C(=O)N4CCCC4)n(CCN4CNCC4=O)c3C[C@H]2CN1C(=O)c1ccccc1 | nt | nt | i | nt
Cc1nc(NC(=O)c2ccccc2)sc1-c1cc(C(=O)N2CCOCC2)nn1Cc1ccccc1 | i | i | nt | nt
Oc1ccccc1/C=N/Nc1ccccc1 | i | i | i | i
O=c1c2ccccc2[nH]c(=S)n1Cc1cccnc1 | i | i | 25µM | i
CC(C)(C)OC(=O)NCCC(=O)N/N=C/c1ccc2ncccc2c1 | i | ? | i | ?
Oc1ccccc1C(Nc1nccs1)c1ccc2cccnc2c1O (configuration not stated) | -93 | -77 | i | i
O=[N+]([O-])c1ccc(O)c2cccnc12 | i | i | i | ?
COc1ccccc1C(=O)N=Nc1c(O)[nH]c2ccc([N+](=O)[O-])cc12 | nt | ? | i | i
COCCCNC(=S)N/N=C/c1cccc(OC)c1O | -92.4 | -89.8 | i | i
O=c1c2cc(Br)ccc2[nH]c(=S)n1Cc1cccnc1 | i | i | ? | i
O=C(N/N=C/c1cc([N+](=O)[O-])ccc1O)C(O)(c1ccccc1)c1ccccc1 | ? | ? | i | ?
SMILES | CtBP-E1A inh | Six1-Eya2 inh | PKM2 act | MBNL1-CUG inh
Cc1ccc(S(=O)(=O)N2CCc3nc(COc4ccccc4)c4c(c3C2)CO[C@@H](C)C4)cc1 | nt | nt | i[11.5 µM] | nt
CCN1CCCC1Cn1c(-c2ccccc2)nc2c(N(CCOC)CCOC)nc(C)nc21 (configuration not stated) | nt | nt | i | nt
CC1NC(=O)NC1CCCCCC(=O)NCCc1ccccc1 (configuration not stated) | i | i | i | 0.447µM
CSC1=NSC2=NC(=O)/C(=C/c3coc4ccc(O)cc4c3=O)C(=N)N12 | i | -67 | i | i
COc1ccc2[nH]c(=O)cc(C(=O)O)c2c1 | i | i | i | i
COc1cccc(NC(=O)CSC2=C(C#N)C(c3ccco3)C3=C(CCCC3=O)N2)c1 (configuration not stated) | i | i | 0.79µM | i
CN1C2C=CC(=O)C1C1C(=O)N(c3ccccc3)C(=O)C12 (configuration not stated) | i | i | nt | nt
Cc1[nH]c(=O)[nH]c1C(=O)CCCCC(=O)OCC(=O)Nc1ccccn1 | i | i | i | 0.045µM
COC(=O)C[C@H]1C[C@H]2c3cc(NC(=O)Nc4ccc(C(F)(F)F)cc4)ccc3O[C@H]2[C@@H](CO)O1 | i | i | nt | nt
NC(c1ccccc1)c1csc(Nc2ccccn2)n1 (configuration not stated) | -90 | -89 | nt | nt
O=C(COc1cccc2cccnc12)N/N=C/c1ccccc1O | i | i | i | i
O=C(Nc1cccc2c1CCCC2)c1cc(C2CCCCN2S(=O)(=O)c2cccs2)on1 (configuration not stated) | i | i | nt | nt
O=C(N/N=C/c1c(O)ccc2ccccc12)c1ccc[n+](CCO)c1 | -90.0 | -90.7 | i | ?
Fc1ccccc1CCNc1c2c(nc3ncnn13)CCCC2 | i | i | i | i
COc1cc(C)c2sc3ccccc3c(=O)c2c1NCCN(C)C | i | -75 | nt | nt
Oc1ccc(N=Nc2ccc3c(c2)OCCO3)c2cccnc12 | -84.3 | -76.6 | nt | i
COc1cc(C(=S)N2CCN(c3ccccc3Cl)CC2)cc(O)c1O | i | i | 3.5µM | i
O=C(COc1ccc(F)cc1)N/N=C/c1cccc2cccnc12 | -86 | ? | nt | nt
Cn1c(CSc2nnc(SCc3ccccc3)s2)nc2ccccc21 | i | i | 18µM | i
COc1ccc(C(=O)NC(=S)NNC(=O)c2ccc3ccccc3n2)cc1 | -82 | -86 | i | i
CC(C)NC(=S)N=Nc1c(O)[nH]c2ccc([N+](=O)[O-])cc12 | i | -68 | i | nt
Cc1onc(-c2ccccc2)c1CNS(=O)(=O)c1ccccc1 | i | i | i | nt
COc1ccc(C(=O)C[C@@H]2OC3CCCCC3N2S(=O)(=O)c2ccc(C)cc2)cc1OC (some centres not stated) | i | i | nt | nt
COc1ccc(N(CC(=O)Nc2cccc(C)c2C)S(=O)(=O)c2c(C)n[nH]c2C)cc1 | -66 | ? | i | i
Cc1ccc(NC2=C(Cl)C(=O)c3ccccc3C2=O)cc1 | i | i | i | ?
SMILES | CtBP-E1A inh | Six1-Eya2 inh | PKM2 act | MBNL1-CUG inh
CCc1nc2c(OCc3cc(Cl)cc(Cl)c3)cccn2c1N(C=O)Cc1ccccc1 | i | i | nt | nt
O=C(N/N=C/C(Br)=C\c1ccccc1)c1cccs1 | -81 | i | i | i
COc1ccc(C)cc1N=Nc1ccc(O)c2ncccc12 | nt | -94.9 | i | i
Clc1ccccc1CONc1ncnc2nonc12 | nt | i | 15.8µM | ?
Oc1ccc(Cn2ccnc2)c2cccnc12 | -95 | -83 | i | i
Cc1csc(NC(=O)CSc2ccc(-c3ccccn3)nn2)n1 | nt | -86 | i | i
COc1ccc(O)c(/C=N/NC(=O)CCC(=O)Nc2ccc(C)cc2)c1 | nt | i | nt | i
NC(CCc1ccccc1)c1csc(Nc2cnccn2)n1 (configuration not stated) | -67 | ? | nt | nt
